Measured values from PubChem BioAssay (NCI).
Compounds without any hit were thinned out: in the full panel of roughly 83,000, 20% have a hit.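 96-well plates, one dose, 48 hours. Percent growth reported; active if below 10.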 Unmarked numbers belong to inactive results. Activity calls are given as the source filed them.

Legend:
Test in all cases: NCI-60 one-dose screen, 48 h (100 = growth as untreated, 0 = no growth, -100 = all killed)
Settings in all cases: 10 µM unless noted
[1] = test system: HCT-15 colon
[2] = test system: HT29 colon
[3] = test system: SNB-75 CNS
[4] = test system: SNB-19 CNS
[5] = test system: U251 CNS
[6] = test system: PC-3 prostate
[7] = test system: SK-MEL-5 melanoma
[8] = test system: UACC-62 melanoma
[9] = test system: LOX IMVI melanoma
[10] = test system: SK-MEL-28 melanoma

**Q.** Which growth [1] does the source give for O=C(CO[N+](=O)[O-])Nc1ccc(C(=O)/C=C/c2ccc3c(c2)OCO3)cc1 here?
**A.** The growth was 76.7%.

**Q.** What about the growth [2] of the same compound?
**A.** Its growth is 30.1%.

**Q.** And the growth [3]?
**A.** The growth was 86.3%.

**Q.** What about the growth [4] of the same compound?
**A.** Its growth is 104%.

**Q.** And the growth [5]?
**A.** Its growth is 57.3%.

**Q.** What about the growth [6] of the same compound?
**A.** The growth was 61.4%.

**Q.** And the growth [7]?
**A.** Its growth is 90.8%.

**Q.** What about the growth [8] of the same compound?
**A.** The growth was 96%.

**Q.** What about the growth [9] of the same compound?
**A.** Its growth is 21.5%.

**Q.** What about the growth [10] of the same compound?
**A.** Its growth is 104%.

**Q.** CC[n+]1ccc2c(c1)C(=O)c1nccc3c1c-2nc1ccccc13 was tested. Which growth [1] did it give?
**A.** The growth was 48.5%.

**Q.** And the growth [2]?
**A.** Its growth is 10%.

**Q.** And the growth [3]?
**A.** Its growth is -75.2% (active).

**Q.** What about the growth [4] of the same compound?
**A.** Its growth is -70.5% (active).

**Q.** And the growth [5]?
**A.** Its growth is -60% (active).

**Q.** And the growth [6]?
**A.** Its growth is 3.26% (active).

**Q.** What about the growth [7] of the same compound?
**A.** The growth was -28.3% (active).

**Q.** And the growth [8]?
**A.** Its growth is -57.7% (active).

**Q.** What about the growth [9] of the same compound?
**A.** Its growth is -3.96% (active).

**Q.** What about the growth [10] of the same compound?
**A.** The growth was 1.07% (active).

**Q.** For CC(=O)C1=C(O)C=C2Oc3c(C(=O)/C=C/c4cc(C(F)(F)F)cc(C(F)(F)F)c4)c(O)c(C)c(O)c3[C@]2(C)C1=O, which growth [1] is on record?
**A.** The growth was -73% (active).

**Q.** And the growth [2]?
**A.** The growth was -42.4% (active).

**Q.** What about the growth [3] of the same compound?
**A.** The growth was -28.3% (active).

**Q.** What about the growth [4] of the same compound?
**A.** Its growth is -17.5% (active).

**Q.** What about the growth [5] of the same compound?
**A.** Its growth is -48.1% (active).

**Q.** What about the growth [6] of the same compound?
**A.** The growth was -8.91% (active).

**Q.** And the growth [7]?
**A.** The growth was -93.9% (active).

**Q.** What about the growth [8] of the same compound?
**A.** Its growth is -64.8% (active).

**Q.** And the growth [9]?
**A.** The growth was -85.4% (active).

**Q.** What about the growth [10] of the same compound?
**A.** Its growth is -72.4% (active).

**Q.** Which results are given for COc1ccc(C(=O)c2sc3nc4c(cc3c2N)CCCC4)cc1OC?
**A.** growth [1]: 31.2%; growth [2]: 19%; growth [3]: 49.3%; growth [4]: 71.3%; growth [5]: 39.9%; growth [6]: 50.8%; growth [7]: -11.4% (active); growth [8]: 36.2%; growth [10]: 47.3%

**Q.** CNCc1cccc2c1OCCOCCOCCN(C)S(=O)(=O)c1ccc(cc1)-c1cnc(N)c(n1)C(=O)N2 was tested. Which growth [1] did it give?
**A.** The growth was 11.4%.

**Q.** And the growth [2]?
**A.** The growth was 13.2%.

**Q.** What about the growth [3] of the same compound?
**A.** The growth was 33.2%.

**Q.** And the growth [4]?
**A.** Its growth is 93.3%.

**Q.** And the growth [5]?
**A.** Its growth is 12.8%.

**Q.** And the growth [6]?
**A.** Its growth is 54.1%.

**Q.** What about the growth [7] of the same compound?
**A.** Its growth is 82.5%.

**Q.** What about the growth [8] of the same compound?
**A.** The growth was 29.4%.

**Q.** And the growth [9]?
**A.** Its growth is -16% (active).

**Q.** What about the growth [10] of the same compound?
**A.** Its growth is 68%.

**Q.** For CCOC(=O)c1c2c(n3ccc(NC(=O)CCN4CCCCC4)cc13)C(=O)c1ncccc1C2=O, which growth [1] is on record?
**A.** The growth was -62.9% (active).

**Q.** And the growth [2]?
**A.** The growth was -61.5% (active).

**Q.** What about the growth [3] of the same compound?
**A.** Its growth is 23.9%.

**Q.** What about the growth [4] of the same compound?
**A.** The growth was -42.7% (active).

**Q.** What about the growth [5] of the same compound?
**A.** Its growth is -86.3% (active).

**Q.** And the growth [6]?
**A.** Its growth is 47.3%.

**Q.** What about the growth [7] of the same compound?
**A.** The growth was -83.6% (active).

**Q.** And the growth [8]?
**A.** Its growth is -50.6% (active).

**Q.** What about the growth [9] of the same compound?
**A.** Its growth is -63.9% (active).

**Q.** And the growth [10]?
**A.** Its growth is -64.7% (active).

**Q.** ClC1=C2NC=NC2n2c(nnc2-c2ccc(Cl)cc2)N1 (configuration not stated) was tested. Which growth [1] did it give?
**A.** The growth was 96.4%.

**Q.** And the growth [2]?
**A.** Its growth is 91.5%.

**Q.** What about the growth [3] of the same compound?
**A.** Its growth is 107%.

**Q.** What about the growth [4] of the same compound?
**A.** The growth was 92.7%.

**Q.** What about the growth [5] of the same compound?
**A.** Its growth is 89.6%.

**Q.** What about the growth [6] of the same compound?
**A.** The growth was 89.9%.

**Q.** What about the growth [7] of the same compound?
**A.** The growth was 96.9%.

**Q.** And the growth [8]?
**A.** Its growth is 92.1%.

**Q.** What about the growth [9] of the same compound?
**A.** The growth was 108%.

**Q.** What about the growth [10] of the same compound?
**A.** Its growth is 102%.

**Q.** How did the growth [1] turn out when CC1=C(NCCN2CCCC2)C(=O)c2c(OCc3cccc(Cl)c3)cccc2C1=O was run?
**A.** The growth was 57.1%.

**Q.** And the growth [2]?
**A.** Its growth is 26.1%.

**Q.** What about the growth [3] of the same compound?
**A.** Its growth is 75.1%.

**Q.** And the growth [4]?
**A.** The growth was 99.4%.

**Q.** What about the growth [5] of the same compound?
**A.** Its growth is 61.7%.

**Q.** And the growth [6]?
**A.** The growth was 69.9%.

**Q.** And the growth [8]?
**A.** The growth was 93.7%.

**Q.** What about the growth [9] of the same compound?
**A.** Its growth is 36.1%.

**Q.** What about the growth [10] of the same compound?
**A.** Its growth is -8.01% (active).

**Q.** What does the source list for COC(=O)C12C3C(=O)N(c4ccc(OC)cc4)C(=O)C3C(c3cn(-c4ccccc4)nc3C)N1[C@H](c1cn(-c3ccccc3)nc1C)[C@@H]1C(=O)N(c3ccc(OC)cc3)C(=O)[C@@H]12 (some centres not stated)?
**A.** growth [1]: 101%; growth [2]: 103%; growth [3]: 89.9%; growth [4]: 91.1%; growth [5]: 93.9%; growth [6]: 87%; growth [7]: 99.7%; growth [8]: 96.8%; growth [10]: 105%

**Q.** O=S(=O)(NCCCNc1cc(-c2cn(-c3ccccc3)nc2-c2ccccc2)ccn1)c1ccc(C(F)(F)F)cc1 was tested. Which growth [1] did it give?
**A.** Its growth is 41%.

**Q.** What about the growth [2] of the same compound?
**A.** Its growth is 20.5%.

**Q.** And the growth [3]?
**A.** Its growth is 58.6%.

**Q.** What about the growth [4] of the same compound?
**A.** The growth was 66.9%.

**Q.** And the growth [5]?
**A.** Its growth is 44.4%.

**Q.** What about the growth [7] of the same compound?
**A.** The growth was 36.8%.

**Q.** And the growth [8]?
**A.** The growth was 69.8%.

**Q.** What about the growth [9] of the same compound?
**A.** Its growth is 54%.

**Q.** COc1c(C2CC(=O)Nc3c2cnn3Cc2ccco2)cc2c(c1OC)OCO2 (configuration not stated) was tested. Which growth [1] did it give?
**A.** The growth was 18.5%.

**Q.** And the growth [2]?
**A.** The growth was 11.2%.

**Q.** And the growth [3]?
**A.** The growth was 8.9% (active).

**Q.** What about the growth [4] of the same compound?
**A.** The growth was 50.6%.

**Q.** And the growth [5]?
**A.** Its growth is 20.4%.

**Q.** What about the growth [6] of the same compound?
**A.** The growth was 24.6%.

**Q.** What about the growth [8] of the same compound?
**A.** Its growth is 35.4%.

**Q.** And the growth [10]?
**A.** Its growth is 40.7%.

**Q.** With CCCCCCCCSC1=CC(=O)C(OC)=C(OC)C1=O as the compound, how does the growth [1] read?
**A.** The growth was 10.9%.

**Q.** What about the growth [2] of the same compound?
**A.** Its growth is 35.4%.

**Q.** What about the growth [3] of the same compound?
**A.** The growth was 75.7%.

**Q.** And the growth [4]?
**A.** Its growth is 79.3%.

**Q.** And the growth [5]?
**A.** Its growth is 42.5%.

**Q.** And the growth [6]?
**A.** Its growth is -13.9% (active).

**Q.** What about the growth [7] of the same compound?
**A.** Its growth is 4.84% (active).

**Q.** What about the growth [9] of the same compound?
**A.** The growth was -48.7% (active).

**Q.** And the growth [10]?
**A.** Its growth is 72.4%.
